Structures are written as SMILES. About 2,100 (0.66%) of roughly 320,000 compounds were called active. Not shown: some 53% with an inconclusive outcome. Calls come from the whole dose curve; as a rule, active = well fitted inhibition curve with a large enough effect in the signal ratio, with a control signal flat (not every such curve was filed as active); inconclusive = small, poorly fitted or top-dose-only effect, or effect the other way, or a change in a side signal; inactive = flat fitted curve, though single readings scatter; the % refers to the signal ratio. The sample as a whole holds a higher share of actives than the screen did.
Potency is the fitted concentration of half-maximal effect.

The assay can be described thus: qHTS Assay for Lipid Storage Modulators in Drosophila S3 Cells.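 For cell number change: cells counted by Cell Tracker Red CMTPX staining in the red channel.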 For lipid storage change, negative = inhibition: % is set by controls: 0 for no effect and ±100 for the full control effect. The settings on record: BODIPY lipid droplet fluorescence, 18-24 h, cells fed with added oleic acid; cell number change: measured here: cell count max response; series mostly up to 46.1 µM; lipid storage change, negative = inhibition: at the top concentration. In outline:
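Drosophila S3 cells got compounds at several concentrations plus oleic acid (400 uM solution). Laser-scanning cytometry with 488 nm excitation read lipid droplets at 500-530 nm and cells at 575-640 nm. Percent activity was relative to 20 uM Triacsin C.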
With `CC(NC(=O)Cc1ccc(S(=O)(=O)N2CCOCC2)s1)c1ccc(Cl)c(Cl)c1` (configuration not stated), the “lipid storage change, negative = inhibition” value is 4.21% (inactive) and the cell number change was -8.77%. Turning to `O=C(NCCc1ccccc1)C(=O)c1c(-c2ccccc2)cc2ccccn12`, the “lipid storage change, negative = inhibition” value is -8.26% (inactive) and the cell number change was -0.29%.

On to `O=C1Nc2ccccc2C1(O)Cc1ccncc1` (configuration not stated), for which the Potency is 13 µM (active) and the cell number change amounted to 1.32%.

On to `O=C(C1CCC1)N1CCCc2cc(S(=O)(=O)N3CCN(c4ccccc4)CC3)ccc21`, for which the Potency was 3.26 µM (active) and the cell number change is -3.36%. `O=C(CSc1ncnc2c1nnn2Cc1ccccc1)NC1CCCC1`: the “lipid storage change, negative = inhibition” value was -19% (inactive) and the cell number change was -1.92%.

Regarding `NC(=O)c1c(NC(=O)c2ccccc2F)sc2c1CCCC2`, the Potency is 1.64 µM (active) and the cell number change is -10.7%. `Cc1c(NC(=O)CSc2nnc(C(C)Oc3ccc(Cl)cc3)n2-c2ccccc2)c(=O)n(-c2ccccc2)n1C` (configuration not stated): the “lipid storage change, negative = inhibition” value is 6.38% (inactive) and the cell number change was 8.96%. On to `COc1ccc(OC)c(NC(=O)CSc2ncccc2C(=O)O)c1`, for which the outcome was inactive. `COc1ccccc1NS(=O)(=O)c1ccc2nc(CCl)[nH]c2c1`: the Potency was 0.259 µM (active) and the cell number change is -11.7%. With `COC(=O)c1cc(C)sc1NC(=O)CC1Nc2ccccc2NC1=O` (configuration not stated), the Potency is 16.4 µM (active) and the cell number change came out at -20.6%. For `CCc1noc(C)c1C(=O)OCC(=O)c1ccccc1OC`, the “lipid storage change, negative = inhibition” value was -18.6% (inactive) and the cell number change was -12.4%. For the molecule `CCc1ccc(NC(=O)c2nc(S(=O)(=O)Cc3ccccc3)ncc2Cl)cc1`, the Potency was 1.16 µM (active) and the cell number change was -18.2%. As to `O=[N+]([O-])c1cc(N=Nc2ccc3ccccc3c2)ccc1O`, the “lipid storage change, negative = inhibition” value is 23.5% (inactive) and the cell number change is -8.5%. Regarding `CC(C)c1ccc(OCC(=O)NC(C)c2ccccc2)cc1` (configuration not stated), the “lipid storage change, negative = inhibition” value was -29.5% (inactive) and the cell number change is -6.3%. As for `N#C/C(=C\c1ccc(O)cc1)C(=O)NCc1ccccc1`, the “lipid storage change, negative = inhibition” value is 12.1% (inactive). On to `O=S(=O)(NC(=NCc1ccccc1)c1ccccc1)c1ccc(Br)cc1`, for which the “lipid storage change, negative = inhibition” value was -17.1% (inactive) and the cell number change worked out at 2.37%.

As for `Cc1ccc(C(C)C)c(OCCN2CCc3ccccc3C2)c1`, the “lipid storage change, negative = inhibition” value was -43.6% (inactive) and the cell number change is -16.4%.

As to `COc1ccc(Nc2ccc([N+](=O)[O-])cn2)cn1`, the Potency was 16.4 µM (active) and the cell number change was -5.41%. As to `Cc1oc(/N=C/c2ccccc2O)c(C#N)c1C`, the call was inactive and the cell number change was -11.3%. Consider `Cc1ccc(C)c(S(=O)(=O)Nc2ccc(C(=O)NCC(c3ccco3)N3CCCCC3)cc2)c1` (configuration not stated), for which the “lipid storage change, negative = inhibition” value is -6.69% (inactive) and the cell number change is 16%.

With `NC(=O)c1ccc(NC(=O)CSc2nnc(-c3ccccn3)n2N)cc1`, the “lipid storage change, negative = inhibition” value was 0.594% (inactive) and the cell number change was 1.07%. Taken in the same sequence, the figures for `CN(C)c1ccc(C=NCCC2(c3ccccc3)CCOC(C)(C)C2)cc1` (configuration not stated) were 3.28% (inactive) and -6.59%. On to `COC(=O)c1cc(OC)c(OC)cc1NC(=S)N1CCN(c2ccccn2)CC1`, for which the result was inactive and the cell number change stood at -13.1%.

With `CCCC(=O)Nc1ccc(Cl)c(NC(=O)c2ccc([N+](=O)[O-])cc2Cl)c1`, the molecule was classed as inactive and the cell number change stood at 3.62%. As to `Cc1ccc(CN2C(=O)/C(=C3\SC(N4CCOCC4)=NC3=O)c3cc(Br)ccc32)cc1`, the “lipid storage change, negative = inhibition” value was -0.115% (inactive) and the cell number change is 15.8%. As for `COc1ccc(CNC(=O)c2ccc3c(c2)NC(=O)C(C)S3)cc1` (configuration not stated), the “lipid storage change, negative = inhibition” value was -0.216% (inactive) and the cell number change is -2.51%. For `O=C(Nc1cccc(C(F)(F)F)c1)c1cc(-c2ccco2)on1`, the “lipid storage change, negative = inhibition” value was 26.8% (inactive) and the cell number change was 7.92%. For `Cn1cc(CNC(=O)c2ccc(OC3CCN(Cc4ccccn4)CC3)cc2)cn1`, the call was inactive.

Turning to `COc1ccc(Cl)cc1NS(=O)(=O)c1cccc(C(=O)NCC2(N(C)C)CCCCC2)c1`, the Potency is 32.6 µM (active) and the cell number change is -25.5%.

As to `Cc1ccc(NC(=O)CS(=O)CC(=O)NCCCc2ccccc2)cc1Cl` (configuration not stated), the call was inactive. Consider `CC(Sc1nc(N2CCOCC2)nc(N2CCOCC2)n1)C(=O)Nc1ccccc1` (configuration not stated), for which the “lipid storage change, negative = inhibition” value was 0.66% (inactive) and the cell number change was -7.21%. Taken in the same sequence, the figures for `Cc1ccc(C(=O)NCc2ccco2)cc1S(=O)(=O)N1CCCC1` were -9.67% (inactive) and 15%. Consider `CCC(=O)Nc1ccc(S(=O)(=O)c2ccc(NC(=O)CC)cc2)cc1`, for which the Potency is 10.3 µM (active) and the cell number change was 0.0647%. In the case of `CCC(C)NCCCOc1cc(Cl)ccc1Cl` (configuration not stated), the “lipid storage change, negative = inhibition” value is 0.912% (inactive) and the cell number change came out at 12.7%.

As for `Cc1nc(Cl)sc1C(=O)Nc1ccc(C(C)(C)C)cc1`, the Potency is 7.31 µM (active) and the cell number change was 1.1%. As to `O=S(=O)(Nc1ccc(OC(F)F)cc1)c1ccc(-c2ccon2)s1`, the “lipid storage change, negative = inhibition” value is 11.5% (inactive) and the cell number change was -0.692%. As to `CCCOc1ccc(/C=C/c2[nH]c(=O)[nH]c(=O)c2[N+](=O)[O-])cc1OCC`, the “lipid storage change, negative = inhibition” value was -8.91% (inactive) and the cell number change stood at -5.22%. As to `O=C(Nc1cccc(F)c1)NC1CCCCC1`, the molecule was called inactive and the cell number change was determined as -7.64%. The corresponding values for `CN(C(=O)CCn1c(=S)oc2ccccc21)c1ccc(F)cc1` are “inactive” and 7.52%. In the case of `COc1ccc(C(=O)OCCc2sc[n+](CC(=O)c3ccccc3)c2C)cc1`, the call was inactive and the cell number change is 15.7%. `COc1ccc(CNC(=O)c2ccc(N3CCCC3=O)cc2)cc1`: the “lipid storage change, negative = inhibition” value was 25.4% (inactive) and the cell number change stood at 23.1%. Taken in the same sequence, the figures for `Cc1cccc(N2CCN(C(=O)C3(S(=O)(=O)c4ccc(Cl)cc4)CC3)CC2)c1C` were 8.29% (inactive) and 0.245%. Taken in the same sequence, the figures for `COc1ccc(C2=NN(C(=O)CSc3ncccn3)C(c3ccc(OC)cc3)C2)cc1` (configuration not stated) were -17.9% (inactive) and -13.6%. The corresponding values for `CCc1nn(CC(=O)NCCCN(CC)c2cccc(C)c2)c(=O)c2cc3occc3n12` are 8.48% (inactive) and -11.1%. For `O=C(N/N=C/c1ccc([N+](=O)[O-])s1)c1ccccc1`, the molecule was classed as inactive.

`CC1CCN(C(=O)c2[nH]cnc2C(=O)N[C@@H](CCCCNC(=O)OC(C)(C)C)C(=O)OC(C)(C)C)CC1`: the “lipid storage change, negative = inhibition” value is -1.71% (inactive) and the cell number change was determined as -11.2%.

The values above are taken from PubChem BioAssay AID2685 (National Center for Advancing Translational Sciences (NCATS), 2010).
